7 compounds from PubChem BioAssay (EPA / NIEHS) can be followed below.

Details in all cases: mRNA level, 48 h; actives raise or lower the signal
Read-out in test [1]: ATP-citrate lyase (ACLY), ACLY (gene 47)
Put plainly: LTEA_HepaRG_ACLY: Life Technologies and Expression Analysis (LTEA) Assay for ATP-citrate lyase (ACLY) using HepaRG (AID 2283466). The method in brief:
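HepaRG, 48 h exposure, 8-pt half-log dilutions (top 100 uM), 0.5% DMSO. Readout: ACLY mRNA, TaqMan qRT-PCR, housekeeping-normalized (ACTB/GAPDH/POLR2A). Bidirectional curve fit vs DMSO.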

Read-out in test [2]: Peroxisomal acyl-coenzyme A oxidase 1 (ACOX1) gene, ACOX1 (gene 51)
Put plainly: LTEA_HepaRG_ACOX1: Life Technologies and Expression Analysis (LTEA) Assay for Peroxisomal acyl-coenzyme A oxidase 1 (ACOX1) gene using HepaRG (AID 2283467). An outline of the steps: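 Measured by qRT-PCR against three housekeeping genes: ACOX1 transcript change in human HepaRG cells after 48 h dosing. Concentrations ran up to 100 uM in half-log steps. Curves were fitted bidirectionally relative to 0.5% DMSO.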

Read-out in test [3]: Alkaline Phosphatase, Placental (ALPP) gene, ALPP (gene 250)
The experiment in a line: LTEA_HepaRG_ALPP: Life Technologies and Expression Analysis (LTEA) Assay for Alkaline Phosphatase, Placental (ALPP) gene using HepaRG (AID 2283468).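 As to AC50: differentiated human HepaRG liver cells in serum-free induction medium.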 An outline of the steps:
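Using human liver HepaRG cells, chemicals are tested in duplicate over 48 h at half-log concentrations topping at 100 uM; phenobarbital 1 mM serves as induction control. ALPP mRNA change by qRT-PCR, bidirectional fit against vehicle.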

Read-out in test [4]: Bcl-2 (BAD) gene, BAD (gene 572)
The experiment in a line: LTEA_HepaRG_BAD: Life Technologies and Expression Analysis (LTEA) Assay for Bcl-2 (BAD) gene using HepaRG (AID 2283469). The method in brief: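 BAD transcript change, measured by qRT-PCR against three housekeeping genes and fitted in both directions relative to 0.5% DMSO, after 48 h chemical treatment of human HepaRG liver cells at concentrations up to 100 uM.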

Read-out in test [5]: Bcl-2 (BAX) gene, BAX (gene 581)
Put plainly: LTEA_HepaRG_BAX: Life Technologies and Expression Analysis (LTEA) Assay for Bcl-2 (BAX) gene using HepaRG (AID 2283470). An outline of the steps:
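HepaRG (human liver), 48 h exposure, duplicate wells. 8-pt curve, half-log from 100 uM, 0.5% DMSO. BAX transcript by TaqMan qRT-PCR; ACTB/GAPDH/POLR2A normalization; gain or loss vs DMSO baseline.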

Read-out in test [6]: Alpha-fetoprotein (AFP) gene, AFP (gene 174)
Put plainly: LTEA_HepaRG_AFP: Life Technologies and Expression Analysis (LTEA) Assay for Alpha-fetoprotein (AFP) gene using HepaRG (AID 2283472). The method in brief:
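HepaRG, single lot; 48 h post-plating -> serum-free induction medium; cpd 8-pt, 100 uM top, half-log, 0.5% DMSO, duplicate, 48 h. RNA -> qRT-PCR AFP, norm ACTB/GAPDH/POLR2A. Bidirectional fit vs DMSO.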

Read-out in the next test: BCL2L11 (gene 10018)
The experiment in a line: LTEA_HepaRG_BCL2L11: Life Technologies and Expression Analysis (LTEA) Assay for Bcl-2 (BCL2L11) gene using HepaRG (AID 2283473). An outline of the steps:
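Human hepatic HepaRG cultures are treated 48 h with test chemicals (maximum 100 uM, 0.5% DMSO vehicle). Expression of BCL2L11 is measured by qRT-PCR against ACTB, GAPDH and POLR2A, with activity in either direction scored relative to vehicle.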

Read-out in test [7]: Apolipoprotein A-V (APOA5) gene, APOA5 (gene 116519)
The experiment in a line: LTEA_HepaRG_APOA5: Life Technologies and Expression Analysis (LTEA) Assay for Apolipoprotein A-V (APOA5) gene using HepaRG (AID 2283474). The method in brief:
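Concentration-response of APOA5 expression in HepaRG: eight half-log doses to 100 uM, 48 h, qRT-PCR normalized to ACTB/GAPDH/POLR2A, bidirectional fitting with 0.5% DMSO as baseline.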

Read-out in test [8]: Apoptosis regulator Bcl-2 (Homo sapiens) (UniProt P10415)
Put plainly: LTEA_HepaRG_BCL2: Life Technologies and Expression Analysis (LTEA) Assay for Bcl-2 gene using HepaRG (AID 2283475). The method in brief: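 HepaRG, plated 48 h then switched to serum-free induction medium; dosed 48 h, 8 conc. (max 100 uM, half-log steps), duplicate, 0.5% DMSO. Lysis in RLT, RNA isolated, TaqMan qRT-PCR for BCL2; ACTB/GAPDH/POLR2A normalisation; bidirectional fit vs DMSO.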

Read-out in test [9]: Bcl-2 (BID) gene, BID (gene 637)
Put plainly: LTEA_HepaRG_BID: Life Technologies and Expression Analysis (LTEA) Assay for Bcl-2 (BID) gene using HepaRG (AID 2283476). The method in brief: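 Transcript levels of BID, measured by qRT-PCR and normalized to three housekeeping genes, were fitted bidirectionally against DMSO controls. Cells were HepaRG, dosed 48 h at up to 100 uM.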

Read-out in a further test: Caspase-3 (Homo sapiens) (UniProt P42574)
The experiment in a line: LTEA_HepaRG_CASP3: Life Technologies and Expression Analysis (LTEA) Assay for cysteine-aspartic acid protease (CASP3) using HepaRG (AID 2283477). The method in brief:
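Transcript-level assay: CASP3 mRNA in human HepaRG after 48 h treatment, eight half-log concentrations from 100 uM in 0.5% DMSO, quantified by qRT-PCR.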

Read-out in test [10]: Cytochrome P450 (CYP24A1), CYP24A1 (gene 1591)
The experiment in a line: LTEA_HepaRG_CYP24A1: Life Technologies and Expression Analysis (LTEA) Assay for Cytochrome P450 (CYP24A1) using HepaRG (AID 2283478). An outline of the steps: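 Gene expression of CYP24A1 by TaqMan qRT-PCR in HepaRG after 48 h treatment, highest concentration 100 uM; activity fitted in both directions relative to DMSO vehicle.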

Read-out in test [11]: Cytochrome P450 (CYP1A2), CYP1A2 (gene 1544)
The experiment in a line: LTEA_HepaRG_CYP1A2: Life Technologies and Expression Analysis (LTEA) Assay for Cytochrome P450 (CYP1A2) using HepaRG (AID 2283479). An outline of the steps:
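In duplicate wells, HepaRG cultures maintained in 0.5% DMSO were treated 48 h across an 8-point, half-log series topping at 100 uM; phenobarbital (1 mM) served as induction control. Expression was read by qRT-PCR.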

Read-out in test [12]: cysteine-aspartic acid protease (CASP8), CASP8 (gene 841)
Put plainly: LTEA_HepaRG_CASP8: Life Technologies and Expression Analysis (LTEA) Assay for cysteine-aspartic acid protease (CASP8) using HepaRG (AID 2283480). An outline of the steps: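 HepaRG, 48 h exposure, duplicate wells; 8 conc, half-log from 100 uM, 0.5% DMSO. Serum-free induction medium. CASP8 mRNA by TaqMan qRT-PCR, norm. ACTB/GAPDH/POLR2A; gain/loss fitted vs DMSO.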

Read-out in test [13]: Cytochrome P450 2C19 (Homo sapiens) (UniProt P33261)
The experiment in a line: LTEA_HepaRG_CYP2C19: Life Technologies and Expression Analysis (LTEA) Assay for CYP2C19 using HepaRG (AID 2283482). The method in brief:
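Endpoint: CYP2C19 mRNA change, bidirectional fit vs 0.5% DMSO. Cells: HepaRG, 48 h exposure, eight-point series topping at 100 uM. Quantitation: qRT-PCR normalized to ACTB, GAPDH, POLR2A.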

Read-out in a further test: CYP2C8 (gene 1558)
The experiment in a line: LTEA_HepaRG_CYP2C8: Life Technologies and Expression Analysis (LTEA) Assay for CYP2C8 using HepaRG (AID 2283483). An outline of the steps: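 CYP2C8 mRNA induction or loss, by qRT-PCR normalized to ACTB/GAPDH/POLR2A, is read in HepaRG cells after 48 h treatment. Concentrations run from 100 uM down in half-log dilutions, with 0.5% DMSO as vehicle and baseline.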

Read-out in a further test: CYP2C9 (gene 1559)
Put plainly: LTEA_HepaRG_CYP2C9: Life Technologies and Expression Analysis (LTEA) Assay for CYP2C9 using HepaRG (AID 2283484). The method in brief: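 Cells plated 48 h, switched to serum-free induction medium, then treated in duplicate for 48 h at eight concentrations (max 100 uM, 0.5% DMSO). RNA then analysed by qRT-PCR for CYP2C9; curves fitted in both directions relative to DMSO.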

Read-out in test [14]: Cytochrome P450 (CYP2B6), CYP2B6 (gene 1555)
The experiment in a line: LTEA_HepaRG_CYP2B6: Life Technologies and Expression Analysis (LTEA) Assay for Cytochrome P450 (CYP2B6) using HepaRG (AID 2283481). The method in brief:
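Human HepaRG, 48 h dosing, 0.5% DMSO vehicle, top dose 100 uM. CYP2B6 transcript by qRT-PCR, housekeeping-normalized, bidirectional curve fit.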

Read-out in another test: CYP2E1 (gene 1571)
Put plainly: LTEA_HepaRG_CYP2E1: Life Technologies and Expression Analysis (LTEA) Assay for CYP2E1 using HepaRG (AID 2283485). An outline of the steps:
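Human liver line HepaRG, plated 48 h, then serum-free induction medium + chemical x 48 h; 8-pt CRC from 100 uM, half-log, 0.5% DMSO, n=2. Readout: CYP2E1 mRNA qRT-PCR vs ACTB/GAPDH/POLR2A; bidirectional fit vs DMSO.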

Read-out in test [15]: adenosine kinase (ADK) gene, ADK (gene 132)
The experiment in a line: LTEA_HepaRG_ADK: Life Technologies and Expression Analysis (LTEA) Assay for adenosine kinase (ADK) gene using HepaRG (AID 2283471). The method in brief: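 Differentiated HepaRG cells dosed 48 h in serum-free induction medium, 0.5% DMSO vehicle, eight half-log concentrations from 100 uM, in duplicate. ADK mRNA by TaqMan qRT-PCR normalised to ACTB, GAPDH, POLR2A; bidirectional fit versus DMSO.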

A word on the AC50: it is the concentration at which the activity in the assay is half-maximal.

Molecules are shown by their SMILES. Active and inactive are the calls of the source. The calls were made as follows: active = hit-call score of the fitted dose curve at least 0.9, where 1 is the maximum; inactive = score below 0.9.

Sequence of Apoptosis regulator Bcl-2 (Homo sapiens) (P10415 whole entry, looked up): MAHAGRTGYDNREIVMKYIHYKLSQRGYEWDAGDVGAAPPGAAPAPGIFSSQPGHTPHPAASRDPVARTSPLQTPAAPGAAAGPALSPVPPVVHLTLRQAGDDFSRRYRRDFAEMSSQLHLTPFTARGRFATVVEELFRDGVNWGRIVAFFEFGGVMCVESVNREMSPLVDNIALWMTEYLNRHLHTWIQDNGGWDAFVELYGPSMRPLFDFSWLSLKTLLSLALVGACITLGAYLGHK
Sequence of Caspase-3 (Homo sapiens) (P42574 whole entry, looked up): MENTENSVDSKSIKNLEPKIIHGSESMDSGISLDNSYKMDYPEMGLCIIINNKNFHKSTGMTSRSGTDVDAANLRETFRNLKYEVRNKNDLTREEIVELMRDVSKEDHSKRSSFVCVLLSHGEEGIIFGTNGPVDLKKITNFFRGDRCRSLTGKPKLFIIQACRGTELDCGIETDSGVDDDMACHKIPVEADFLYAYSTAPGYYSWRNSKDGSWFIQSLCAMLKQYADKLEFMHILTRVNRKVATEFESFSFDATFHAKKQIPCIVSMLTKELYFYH
Sequence of Cytochrome P450 2C19 (Homo sapiens) (P33261 whole entry, looked up): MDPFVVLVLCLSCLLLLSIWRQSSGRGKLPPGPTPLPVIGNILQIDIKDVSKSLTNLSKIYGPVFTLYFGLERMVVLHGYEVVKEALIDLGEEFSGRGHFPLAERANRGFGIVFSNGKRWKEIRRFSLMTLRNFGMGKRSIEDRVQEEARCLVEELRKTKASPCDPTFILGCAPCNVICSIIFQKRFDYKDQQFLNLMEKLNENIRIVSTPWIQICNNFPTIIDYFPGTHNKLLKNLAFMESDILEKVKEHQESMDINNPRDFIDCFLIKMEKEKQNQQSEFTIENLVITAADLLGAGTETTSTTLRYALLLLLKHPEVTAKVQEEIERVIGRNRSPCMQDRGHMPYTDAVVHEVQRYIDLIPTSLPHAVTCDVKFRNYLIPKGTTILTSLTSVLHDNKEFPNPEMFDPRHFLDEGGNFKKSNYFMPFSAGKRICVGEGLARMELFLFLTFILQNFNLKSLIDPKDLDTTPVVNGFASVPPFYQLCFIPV

Regarding `NC(=O)N(O)[C@@H]1COc2cc(OCc3ccccc3)ccc21`, the result in test [1], in test [2], in [3], in [4], in test [5] and in [6] was inactive. Further, the outcome (with BCL2L11 (gene 10018); in [7]; in test [8]; in [9]; with Caspase-3 (Homo sapiens); in test [10]) was inactive. For the same compound, the compound was called inactive (in [12]; in test [13]; with CYP2C8 (gene 1558); in the test with CYP2C9 (gene 1559)). Further, the concentration at half-maximal activity (AC50) in test [11] was 50000 nM (active).

Regarding `NC(N)=O`, the compound was classed as inactive in [1], in [2], in test [3], in [4], in test [5] and in test [6]. Moreover, the compound was classed as inactive (in the test with BCL2L11 (gene 10018); in test [7]; in test [8]; in test [9]; in the test with Caspase-3 (Homo sapiens); in [10]). In addition, the result (in [11]; in [12]; in test [14]; in test [13]; with CYP2C8 (gene 1558); in the test with CYP2C9 (gene 1559)) was inactive. In addition, the call with CYP2E1 (gene 1571) was inactive.

Consider `O=C(O)[C@H](O)[C@@H](O)C(=O)O`, for which the compound was classed as inactive in test [1], in test [2], in test [3], in [4], in test [5] and in test [6]. The call (in the test with BCL2L11 (gene 10018); in test [7]; in test [8]; in test [9]; with Caspase-3 (Homo sapiens); in test [12]) was inactive.

In the case of `COc1cc2c(c(OC)c1OC)-c1ccc(OC)c(=O)cc1[C@@H](NC(C)=O)CC2`, the compound was classed as inactive (in test [1]; in test [4]; in test [8]; in test [9]; with Caspase-3 (Homo sapiens); in test [10]). Also, the compound was classed as inactive in [12]. Besides, the AC50 is 98.9 nM (active) in test [2]; 221 nM (active) in test [3]; 55.9 nM (active) in test [5]; 148 nM (active) in test [6]; 237 nM (active) in the test with BCL2L11 (gene 10018); 138 nM (active) in [7]. Besides, the AC50 was 95.1 nM (active) with CYP2C8 (gene 1558) and 77.7 nM (active) in the test with CYP2C9 (gene 1559).

`c1ccc2cc3ccccc3cc2c1`: the call in test [1], in test [3], in [4], in test [5], in test [15] and in [6] was inactive. For the same compound, the outcome (with BCL2L11 (gene 10018); in test [7]; in test [8]; in [9]; with Caspase-3 (Homo sapiens); in test [10]) was inactive. Further, the call (in test [12]; in test [13]; with CYP2C8 (gene 1558); in the test with CYP2C9 (gene 1559)) was inactive. For the same compound, the AC50 was 18700 nM (active) in test [11], 13200 nM (active) in [14] and 50000 nM (active) with CYP2E1 (gene 1571).

For the compound `CC(=O)c1ccccc1`, the compound was classed as inactive in test [1], in [2], in [3], in [4], in test [5] and in [15]. Further, the call (in test [6]; with BCL2L11 (gene 10018); in test [7]; in test [8]; in [9]; with Caspase-3 (Homo sapiens)) was inactive. Further, the compound was called inactive (in [10]; in test [11]; in [12]; in test [13]; with CYP2C8 (gene 1558); in the test with CYP2C9 (gene 1559)).

In the case of `O=S1(=O)CCCO1`, the outcome in test [1], in test [2], in test [3], in test [4], in test [5] and in test [15] was inactive. For the same compound, the outcome (in [6]; with BCL2L11 (gene 10018); in test [7]; in [8]; in test [9]; in the test with Caspase-3 (Homo sapiens)) was inactive. The call (in test [10]; in [11]; in test [12]; in test [13]; with CYP2C8 (gene 1558); with CYP2C9 (gene 1559)) was inactive.
